Autofluor 339: intrinsic fluorescence of library compounds, ex339/em460 – biochemical, MLSMR library, data from DPM-DC assay, artefact control, profiling panel | compound autofluorescence, ex339/em460 nm, NADH buffer; active compounds read high; 1 = no-compound wells, NADH background | fluorescence fold increase at 10 µM | 65,000 compounds, 5.5% hits;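 active = at 10 µM, mean starting fluorescence two-fold or more over control wells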;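 also: signal is the first read of a kinetic run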
MK inhibit: inhibitors of Streptococcus pneumoniae mevalonate kinase | purified MK, PK/LDH-coupled NADH absorbance 340 nm | AID 555 | inhibition, % at 10 µM | 65,000 compounds, 0.48% hits;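 active = ranked among the strongest by inhibition in the single 10 µM screen, a fixed top-ranked set picked for dose follow-up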
DPM-DC inhibit: blocks S. pneumoniae diphosphomevalonate decarboxylase | purified DPM-DC, PK/LDH coupled NADH fluorescence | calls only at 10 µM | 65,000 compounds, 0.49% hits | AID 556;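 active = the 320 compounds with the highest percent inhibition in the single-dose primary screen, excluding strongly autofluorescent ones, cut at about 32% in these data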;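 also: kinetic rate of NADH fluorescence loss reporting ADP formed by the decarboxylase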
PMK inhibit: inhibitors of Streptococcus pneumoniae phosphomevalonate kinase; purified PMK, PK/LDH-coupled NADH absorbance 340 nm; inhibition, % at 10 µM; 65,000 compounds, 0.49% hits; AID 539;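 active = top-ranked compounds by inhibition in the single 10 µM screen, taking a fixed number of the strongest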
NADH coupling: blocks coupling enzymes of NAD/NADH assays; AID 774; 65,000 compounds, 0.02% hits; IC50, µM (top dose mostly 10 µM); coupled PK/LDH NADH assays, four targets;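 active = single-dose screening hits from any of four coupled enzyme assays that gave an IC50 when retested across doses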;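 also: the DPM-DC format reads NADH fluorescence rather than 340 nm absorbance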
A340 absorber: compound absorbs light at 340 nm | fold change at 10 µM | compound absorbance at 340 nm, fold over control | 65,000 tested, under 10 active;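 active = at 10 µM dose, initial 340 nm absorbance at least 2 fold that of control wells; inactive = change under 2 fold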;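 also: initial absorbance extrapolated from kinetic A340 decline of NADH oxidation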
Numbers stand for hits; - = inactive; . = not tested or not shown; + = active, no number. Rows were chosen to be rich in hits. Some 6.5% of all compounds tested hit in one or more screens of this group.

SMILES | Autofluor 339 | MK inhibit | DPM-DC inhibit | PMK inhibit | NADH coupling | A340 absorber
CN1CCN(Cc2c(O)c(Cl)cc3c(-c4ccccc4)cc(=O)oc23)CC1 | - | - | - | - | - | -
CS(=O)(=O)N1CCCC(C(=O)NCCc2ccccc2)C1 (stereo not drawn) | - | - | - | - | - | -
CC(OC(=O)c1ccccc1NCc1ccco1)C(=O)Nc1ncc(Cl)cc1Cl (stereo not drawn) | 2.2 | - | . | - | - | -
O=C(c1noc2c1CCCCC2)N1CCOCC1 | - | - | - | - | - | -
CCOC(=O)c1c(NC(=O)c2ccco2)sc(C(=O)N2CCCC2)c1C | - | - | - | - | - | -
Cc1cc(N2CCCC2)n2nc(C)nc2n1 | - | - | - | - | - | -
CCC(=O)N1CCN(c2ccccc2NC(=O)COc2ccccc2Cl)CC1 | - | - | - | - | - | -
Cc1ccc(N=c2oc3cc(O)ccc3cc2C(N)=O)cc1 | 2.2 | - | - | - | - | -
COc1ccc(Cn2c3nc4ccccc4nc3c3c(=O)n(Cc4ccco4)cnc32)cc1 | - | - | - | - | - | -
CC1(C)CC(n2c(NCCO)nc3c(c2=O)C2(CCCC2)Cc2ccccc2-3)CCO1 (stereo not drawn) | 2.05 | - | . | - | - | -
O=C(NCc1cccnc1)c1cnc2sccn2c1=O | 2.2 | - | . | - | - | -
CCN(CC)CCCN(Cc1cc2cc(OC)ccc2[nH]c1=O)C(=O)Nc1ccccc1 | - | - | - | - | - | -
Cc1cc(C)c2c(N)c(C(=O)NCc3ccco3)sc2n1 | 2.14 | - | . | - | - | -
COC(=O)c1c(-c2ccc(F)cc2)csc1NC(=O)c1ccco1 | 2.02 | - | - | - | - | -
COC(=O)C1=C2SC(C)C(=O)N2C(N)=C(C#N)C1c1ccc(OC)c(OC)c1 (stereo not drawn) | - | - | - | - | - | -
CCN1c2ccccc2-c2nc3ccccc3n2C1c1ccccn1 (stereo not drawn) | 3.8 | - | . | - | - | -
Cc1cccc(C)c1OCCCCc1c(C)n[nH]c1C | - | - | - | - | - | -
Cc1ccc2nsnc2c1S(=O)(=O)N1CCN(Cc2ccc3c(c2)OCO3)CC1 | - | - | - | - | - | -
CCCc1cc(-c2[nH]ncc2-c2ccc(C(=O)OCC)o2)c(O)cc1O | 2.2 | - | - | - | - | -
COCc1cc(C)nc(N2CCOCC2)c1C#N | 2.1 | - | . | - | - | -
O=C(CSc1nnc(Cc2ccccc2)o1)Nc1ccc(Br)cn1 | - | - | - | - | - | -
CC(C)(C)C1CCc2[nH]nc(C(=O)O)c2C1 (stereo not drawn) | - | - | - | - | - | -
Cc1cccc2cc(CN(CCN3CCCC3)C(=O)NC3CCCCC3)c(=O)[nH]c12 | - | - | - | 30 | - | -
CC(=O)c1cccc(S(=O)(=O)N(Cc2cc3cc4c(cc3[nH]c2=O)OCCO4)CC2CCCO2)c1 (stereo not drawn) | - | - | - | - | - | -
CCC(C)(C)n1nnnc1CN(Cc1ccco1)Cc1cc2cc3c(cc2[nH]c1=O)OCO3 | 3.5 | - | . | - | - | -
SMILES | Autofluor 339 | MK inhibit | DPM-DC inhibit | PMK inhibit | NADH coupling | A340 absorber
Cc1ccc(CN(Cc2cc3cc(C)ccc3[nH]c2=O)C(=O)N2CCOCC2)cc1 | - | - | - | - | - | -
CCn1nc(-c2ccccc2)c2nc3ccccc3nc21 | 2.4 | - | - | - | - | -
COc1ccc(S(=O)(=O)N2CCOCC2)cc1C(=O)Nc1cc(C)on1 | - | - | - | - | - | -
Cc1ccc(CN2CCN(C(=O)C3CCC3)CC2)cc1 | - | - | - | + | - | -
CCOC(=O)c1ccc(NC(=O)CN2C(=O)CSC2=O)cc1 | - | - | - | - | - | -
COc1ccc(-c2cc(C(F)(F)F)nc(SCC(=O)N3CC(C)OC(C)C3)n2)cc1OC (stereo not drawn) | 3.48 | - | . | - | - | -
CCOC(=O)c1oc2nc(C)c3c(c2c1N)CC(C)(C)OC3 | 3.9 | - | . | - | - | -
CCOC(=O)N1CCC(NC(=O)Cn2c3ccccc3c3cn[nH]c(=O)c32)CC1 | - | - | - | - | - | -
CCc1nnc(NC(=O)CSc2nnc(Cc3cccn3C)n2C)s1 | - | - | - | 28.0 | - | -
COc1ccc2cc3cc(C(=O)NCc4ccc5c(c4)OCO5)oc3nc2c1 | 5.07 | - | . | - | - | -
CN1c2ccccc2-c2nc3ccccc3n2C1c1ccccn1 (stereo not drawn) | 2.2 | - | . | - | - | -
CC1(C)Cc2c(C#N)c(NCCc3ccccc3)nc(-c3ccco3)c2CO1 | 2.33 | - | . | - | - | -
Cc1csc2c(C#N)c(=O)c3c(n12)CCC3 | - | - | - | - | - | -
N=c1c(S(=O)(=O)c2ccccc2)cc2c(=O)n3ccccc3nc2n1CCN1CCOCC1 | 3.7 | - | . | - | - | -
